Screening data from PubChem.
DRD3 agonist: D3 dopamine receptor (human) agonism; D3R DiscoveRx beta-arrestin cells, luminescence, 90 min; max activation, %; 0.58% of 410,000 active; AID 652048; in the data active means max activation above about 30%; further: 0% is about no effect
Target sequence (P35462 whole entry, looked up): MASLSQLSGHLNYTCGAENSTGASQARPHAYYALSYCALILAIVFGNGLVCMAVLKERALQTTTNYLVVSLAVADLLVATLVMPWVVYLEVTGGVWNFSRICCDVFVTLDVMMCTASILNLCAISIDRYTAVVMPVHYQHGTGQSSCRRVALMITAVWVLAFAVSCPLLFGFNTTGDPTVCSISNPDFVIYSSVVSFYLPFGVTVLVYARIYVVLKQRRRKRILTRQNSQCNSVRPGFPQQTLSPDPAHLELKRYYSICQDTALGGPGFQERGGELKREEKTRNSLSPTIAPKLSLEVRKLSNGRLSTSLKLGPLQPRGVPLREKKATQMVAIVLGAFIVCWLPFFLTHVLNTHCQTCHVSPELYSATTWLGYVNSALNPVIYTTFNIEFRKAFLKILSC
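Agonist mode: compounds and dopamine controls were applied to plated cells for 90 min at 37 degrees C after an overnight attachment at 1500 cells/well. Luminescent read-out followed 30 - 60 minutes at room temperature with DiscoveRx detection reagent.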
D1 antag: human D1 dopamine receptor antagonism. P21728. HEK293 TREx D1 cells, calcium flux, dopamine EC80; hits give low values. 3.2% of 360,000 active. AID 504652. activity change, negative = inhibition, % at 10 µM; in the data active means activity change below about -30%; further: on the % scale 0 is the no-effect control and ±100 the full control effect
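Allosteric or orthosteric antagonism assessed as attenuation of the calcium response to EC80 dopamine, added 180 s after compound, in induced HEK293 Trex D1 cells loaded with no-wash calcium dye.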
D1 PAM: enhances dopamine response at the human D1 receptor; potentiation, % at 10 µM; HEK293 TREx D1 cells, calcium flux, dopamine EC20 potentiation; P21728; AID 504651; 0.036% of 360,000 active; in the data active means potentiation above about 30%; further: 0% is about no effect
D1 ag: agonists of human D1 dopamine receptor. P21728. HEK293 T-REx D1 cells, calcium flux, agonist mode. activation, % at 2 µM. 1% of 360,000 active. AID 504660; in the data active means activation above about 30%; further: 0% is about no effect
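Inducible HEK293 T-REx D1 cells, force-coupled to calcium signalling, were plated at 4000 cells/well with tetracycline and held overnight at 30 C. After no-wash calcium dye loading, compound-evoked calcium rise over 180 s flagged agonists.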
D3 antag: antagonists of human D3 dopamine receptor; D3R cells, DiscoveRx beta-arrestin luminescence, antagonist mode; hits give low values; max response, negative = inhibition, %; 2.5% of 360,000 active; in the data active means max response below about -50%; further: on the % scale 0 is the no-effect control and ±100 the full control effect
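Cells expressing the human receptor were seeded at 1500 cells/well, incubated overnight at 37 degrees C in 5% CO2, then exposed to library compounds with dopamine controls for 90 minutes at 37 degrees C before luminescent detection.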
Numbers without * were called inactive; u = inconclusive; x = no result shown. Hits are enriched below; roughly 6% of the tested compounds scored in any of these assays.

SMILES	DRD3 agonist	D1 antag	D1 PAM	D1 ag	D3 antag
Nc1ccc(S(=O)(=O)NCc2ccccc2)cc1	-10	x	x	x	x
CCOC(=O)Cc1ccc(NC(=O)n2ncc3cc(Cl)ccc32)cc1	-11	-5	3	0	x
C=CC[C@H]1CC(C)=C[C@H](CC=C)N1C(=O)c1cc(COc2ccccc2SC)on1	10	-13	3	40*	19
Cn1nnnc1SCCCNCc1cc(Br)ccc1OCc1ccccc1	-25	-25	-1	39*	x
C/C(=N\NC(=O)COc1ccc([N+](=O)[O-])cc1)c1ccco1	0	6	4	0	29
COc1cccc(CN2CCCC(C(=O)c3ccc4c(c3)OCO4)C2)c1OC (configuration not stated)	-10	-7	-5	5	-15
CCOc1ccc(NC(=O)NCCn2nnc3cc(S(=O)(=O)N(C)C)ccc32)cc1	6	-5	-1	1	x
Cc1cccc(OCC(=O)Nc2cc(Cl)ccc2-n2cncn2)c1C	-2	-19	-5	2	-2
O=C(NCc1ccc(N2CCCC2=O)cc1)c1cc(COc2c(F)cccc2F)on1	8	-32*	-6	18	29
COc1ccccc1NC(=O)CCN1CCN(Cc2ccccc2)CC1	-30	-2	-4	3	-55*
CCc1ccccc1N(CC(=O)NCc1ccco1)C(=O)c1snc(C(N)=O)c1N	-9	-17	-6	10	-55*
CCOC(=O)c1sc2nc(CC(=O)OC)nc(NCCN(CC)CC)c2c1C	-6	5	1	4	-8
CCOC(=O)C1CCCN(CCC(=O)Nc2ccc(Br)cc2)C1 (configuration not stated)	-16	-5	-2	2	-50*
NC1=NC(=O)CC(C(=O)NCc2ccccc2)S1 (configuration not stated)	-2	-1	10	5	7
C[C@H](NC(=O)c1ccccc1)C(=O)OCC(=O)Nc1sccc1C(N)=O	-4	x	x	x	-13
CCC12CN3CC(C)(CN(C1)C3c1ccc(O)cc1O)C2=O (configuration not stated)	2	-1	2	5	x
COc1ccc(CCn2c(C)cc(C(=O)CSc3nc(N)cc(=O)[nH]3)c2C)cc1	35*	7	-5	1	58
Cc1ccccc1NC(=S)NCC(c1cccnc1)N(C)C (configuration not stated)	2	-8	0	1	1
Cc1nc2c(Cl)cccc2c2c1CC(CBr)O2 (configuration not stated)	2	-31*	-2	1	37
COc1cc2c(cc1CNC[C@H]1O[C@@H](n3cnc4c(N)ncnc43)[C@H](O)[C@@H]1O)OCO2	39*	x	x	x	7
O=C(Nc1nc(-c2ccccc2)ns1)c1cccs1	-11	-32*	6	7	15
COc1ccc([N+](=O)[O-])cc1NC(=O)CCN1CCN(c2ccccc2)CC1	75*	-4	-5	2	-25
Cc1cc2c(s1)c1cnn(Cc3c(Cl)cccc3Cl)c(=O)c1n2C	x	20	9	-1	x
COc1cc(/C=C2/C(=N)N3C(=NC2=O)SN=C3S(C)(=O)=O)ccc1OS(=O)(=O)c1ccccc1	x	-24	-2	1	x
CCc1ccc(C(=O)c2cn(Cc3ccccc3)c3cc(OC)c(OC)cc3c2=O)cc1	-5	0	0	4	x
SMILES	DRD3 agonist	D1 antag	D1 PAM	D1 ag	D3 antag
CCc1nnc(NS(=O)(=O)c2ccc(NC(=O)C(c3ccccc3)c3ccccc3)cc2)s1	2	x	x	x	-9
CCOC(=O)c1c(NC(=O)c2cc(-c3ccc(OC)cc3)on2)sc(C)c1C	1	14	-1	0	x
COCCN1Cc2cccc(C(=O)Nc3ccc(C)cc3C)c2C1=O	9	1	2	4	x
COc1ccc(NC(=O)c2nnn(Cc3ccc(Br)cc3F)c2N)c(OC)c1	-22	25	11	34*	x
CCOC(=O)N1CCN(C(=O)CS(=O)(=O)Cc2nc(-c3ccccc3C)oc2C)CC1	-5	-9	0	2	-22
CCCOc1ccccc1C1C(C(=O)Nc2ccccc2)=C(C)Nc2nnnn21 (configuration not stated)	-12	5	-7	39*	x
CCOc1ccc(C(=O)NCCn2cc(SCC(=O)NCCc3ccc(OC)c(OC)c3)c3ccccc32)cc1	0	-1	-4	2	x
CCOCC(O)COc1ccc(NC(=O)CC[S+](C)C)cc1 (configuration not stated)	-15	x	x	x	x
Cc1ccc(CN2CCC(CNC(=O)Nc3c(C)cccc3C)C2)cc1 (configuration not stated)	-19	0	0	-1	x
CC1=NN(C(=O)c2ccc(Cn3cc([N+](=O)[O-])cn3)cc2)C(O)(C(F)(F)F)C1 (configuration not stated)	-3	7	-7	42*	-8
CCOC(=O)C1CCN(C(=O)CCNS(=O)(=O)c2ccc3c(c2)CCN3C(=O)CC)CC1	-3	18	-8	0	28
Oc1ccc(C[C@@H]2CNCCN2CC2CCCCC2)cc1	9	6	0	12	-18
CCOc1ccc(Cn2nnc(C(=O)NCCc3ccc(Cl)cc3)c2N)cc1	-1	-37*	x	1	-19
COc1cccc(CNC(=O)C2CCN(S(=O)(=O)c3ccc4c(c3)CCCN4C(C)=O)CC2)c1	7	10	0	0	x
COc1ccc2c(c1)CCc1c(C(=O)NC3CCCCC3)noc1-2	35*	0	-1	7	28
COc1ccc(CN(CC(=O)NC2CCCC2)C(=O)c2csnn2)cc1	-1	-49*	-13	1	-4
C=CCc1cc(/C=C2/NC(=O)NC2=O)cc(OCC)c1O	20	6	-5	3	7
CCOC(=O)Cn1cnc2c(cnn2-c2ccc(Cl)cc2)c1=O	8	-49*	-11	15	u
Cn1c(=O)c2c(nc(NCCNC(=O)c3ccco3)n2Cc2ccccc2)n(C)c1=O	5	3	-4	2	4
COCCCNCCCOc1ccc(C)cc1Br	-20	-1	-4	9	-73*
c1ccc(CC2CNc3ccccc3CN2)cc1 (configuration not stated)	-5	1	-7	2	-52*
CCOC(=O)c1cc(S(=O)(=O)Nc2cc(OC)ccc2OC)[nH]n1	-14	11	-2	2	x
COc1ccc(CNC(=O)c2cc(-c3ccccc3OC)on2)cc1	-29	-8	-3	12	-63*
Cc1oc(-c2ccc(C(=O)NCc3ccc(Cl)cc3)cc2)nc1CS(=O)(=O)c1ccccc1	16	-6	0	0	x
